Among the data in PubChem BioAssay (EPA / NIEHS) are outcome and AC50 values, retold here.

Test [1] deals with Retinoic acid receptor RXR-alpha (Homo sapiens) (UniProt P19793). The test can be described thus: ATG_RXRa_TRANS: Attagene TRANS-FACTORIAL HepG2 Assay for human Retinoid X Receptor alpha (RXRa) (AID 2283012; active means hit-call score of the fitted dose curve at least 0.9, where 1 is the maximum). Summed up: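 Read-out: fluorescent reporter-transcript fragments quantified by capillary electrophoresis after RT-PCR. Transiently transfected HepG2 cells carrying GAL4-UAS reporters and NR-GAL4 chimeras were exposed to chemical for 24 h; activity scored as increase over DMSO.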
Sequence of Retinoic acid receptor RXR-alpha (Homo sapiens) (P19793 whole entry, looked up, the tested form may be a part): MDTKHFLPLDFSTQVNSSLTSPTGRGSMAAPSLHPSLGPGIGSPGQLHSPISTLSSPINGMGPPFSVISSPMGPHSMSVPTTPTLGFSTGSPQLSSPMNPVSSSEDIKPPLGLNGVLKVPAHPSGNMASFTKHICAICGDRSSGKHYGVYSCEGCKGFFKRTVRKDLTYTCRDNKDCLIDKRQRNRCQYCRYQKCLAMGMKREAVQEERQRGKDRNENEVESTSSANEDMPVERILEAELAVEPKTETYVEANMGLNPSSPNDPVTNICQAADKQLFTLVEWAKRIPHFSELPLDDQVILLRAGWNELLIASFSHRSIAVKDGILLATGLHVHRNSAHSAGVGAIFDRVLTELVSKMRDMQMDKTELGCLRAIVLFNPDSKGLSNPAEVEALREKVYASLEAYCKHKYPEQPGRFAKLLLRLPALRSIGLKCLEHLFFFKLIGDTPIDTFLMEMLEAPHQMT

For test [2], the target named is human Retinoid X Receptor beta (RXRb), RXRB (gene 6257) (UniProt P28702). The test can be described thus: ATG_RXRb_TRANS: Attagene TRANS-FACTORIAL HepG2 Assay for human Retinoid X Receptor beta (RXRb) (AID 2283013; active means hit-call score of the fitted dose curve at least 0.9, where 1 is the maximum). The gist of the method: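 Read-out: reporter mRNA induction via RT-PCR plus capillary electrophoresis fluorescence, analysed as signal increase relative to DMSO. Cells were human HepG2, transiently transfected with GAL4-UAS reporter constructs and chimeric receptor-Gal4 fusions, dosed for 24 h.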
Sequence of human Retinoid X Receptor beta (RXRb), RXRB (gene 6257) (P28702 whole entry, looked up, the tested form may be a part): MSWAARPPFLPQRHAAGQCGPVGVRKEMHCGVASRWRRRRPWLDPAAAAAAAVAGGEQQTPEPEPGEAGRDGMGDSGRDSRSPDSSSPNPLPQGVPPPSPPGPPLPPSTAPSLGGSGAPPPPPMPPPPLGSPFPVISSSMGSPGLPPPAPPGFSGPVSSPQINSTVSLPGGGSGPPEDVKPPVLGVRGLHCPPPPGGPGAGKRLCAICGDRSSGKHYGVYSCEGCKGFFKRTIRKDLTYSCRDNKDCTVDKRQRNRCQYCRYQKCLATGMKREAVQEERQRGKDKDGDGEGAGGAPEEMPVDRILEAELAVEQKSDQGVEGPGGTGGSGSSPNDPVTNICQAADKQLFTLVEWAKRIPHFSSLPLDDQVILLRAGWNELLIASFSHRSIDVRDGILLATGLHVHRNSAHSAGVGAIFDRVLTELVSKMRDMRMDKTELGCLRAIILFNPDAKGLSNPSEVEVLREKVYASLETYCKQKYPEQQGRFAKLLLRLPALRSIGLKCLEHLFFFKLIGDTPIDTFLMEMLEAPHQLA

The target of test [3] is human Thyroid Receptor alpha (THRa1), THRA (gene 7067) (UniProt P10827). The test can be described thus: ATG_THRa1_TRANS: Attagene TRANS-FACTORIAL HepG2 Assay for human Thyroid Receptor alpha (THRa1) (AID 2283014; active means hit-call score of the fitted dose curve at least 0.9, where 1 is the maximum). The gist of the method:
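Reporter transcript induction, read by capillary electrophoresis of 6-FAM-labelled RT-PCR products, reflects activity of a transfected THRa1-Gal4 fusion in HepG2 liver cells. Cells were dosed for 24 h; activity was fitted in the positive direction against DMSO.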

Read-out in test [4]: E-selectin (Homo sapiens) (UniProt P16581)
Nature of the test: BSK_3C_Eselectin: BioMAP Diversity Plus: 3C Assay for Eselectin Biomarker Activity (AID 2283015).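 On outcome: cell surface E-selectin protein quantified by ELISA 24 h after dosing.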 The note with it: primary human endothelial cells (HUVEC); actives raise or lower the signal. The gist of the method: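 ELISA read-out of E-selectin on endothelial monolayers after 24 h chemical treatment. Human umbilical vein primary cells served as the system, with DMSO defining baseline activity for bidirectional fitting.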

Read-out in test [5]: Interleukin-1 alpha (IL1a), IL1A (gene 3552)
The test can be described thus: BSK_BE3C_IL1a: BioMAP Diversity Plus: BE3C Assay for Interleukin-1 alpha (IL1a) Biomarker Activity (AID 2283016). To be noted: primary human bronchial epithelial cells; actives raise or lower the signal. The gist of the method:
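ELISA read-out of IL-1a from human lung bronchial epithelial primary cells, 24 h post-dose. Gain or loss of signal fitted relative to DMSO negative control.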

Read-out in test [6]: Monocyte Chemoattractant Protein-1 (MCP1), CCL2 (gene 6347)
Nature of the test: BSK_3C_MCP1: BioMAP Diversity Plus: 3C Assay for Monocyte Chemoattractant Protein-1 (MCP1) Biomarker Activity (AID 2283017). The note with it: primary human endothelial cells (HUVEC); actives raise or lower the signal. The gist of the method:
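ELISA read-out of MCP-1 from human umbilical vein endothelial cell cultures harvested 24 h post-dosing. Gain or loss of signal was fitted relative to DMSO.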

Read-out in test [7]: Monocyte Chemoattractant Protein-1 (MCP1), CCL2 (gene 6347)
The test can be described thus: BSK_4H_MCP1: BioMAP Diversity Plus: 4H Assay for Monocyte Chemoattractant Protein-1 (MCP1) Biomarker Activity (AID 2283018). The note with it: primary human endothelial cells (HUVEC); actives raise or lower the signal. The gist of the method: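 HUVEC primary cells, 24 h post-dose, MCP-1 by ELISA. Gain or loss of signal fitted bidirectionally vs DMSO baseline. Cytotoxicity: SRB stain (0.1% after 10% TCA fixation), read 560 nm, parallel cultures.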

Read-out in test [8]: Human Leukocyte Antigen - DR isotype (HLADR), HLA-DRA (gene 3122)
Nature of the test: BSK_3C_HLADR: BioMAP Diversity Plus: 3C Assay for Human Leukocyte Antigen - DR isotype (HLADR) Biomarker Activity (AID 2283019).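 On outcome: ELISA of cell-surface HLA-DR on HUVEC 24 h after dosing.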 The note with it: primary human endothelial cells (HUVEC); actives raise or lower the signal. The gist of the method:
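ELISA readout of surface HLA-DR on human umbilical vein endothelium, taken 24 h after chemical treatment. Gain- and loss-of-signal were both fitted relative to DMSO.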

Read-out in test [9]: Interleukin-8 (IL8), CXCL8 (gene 3576)
Nature of the test: BSK_3C_IL8: BioMAP Diversity Plus: 3C Assay for Interleukin-8 (IL8) Biomarker Activity (AID 2283020). The note with it: primary human endothelial cells (HUVEC); actives raise or lower the signal. The gist of the method:
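HUVEC, 3C stimulation; 24 h compound exposure; IL-8 read by ELISA; gain or loss of signal fitted relative to DMSO control.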

Read-out in test [10]: Monokine induced gamma interferon (MIG), CXCL9 (gene 4283)
Nature of the test: BSK_3C_MIG: BioMAP Diversity Plus: 3C Assay for Monokine induced gamma interferon (MIG) Biomarker Activity (AID 2283021). To be noted: primary human endothelial cells (HUVEC); actives raise or lower the signal. The gist of the method:
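HUVEC, 3C system; 24 h chemical exposure; MIG by ELISA; bidirectional fit vs DMSO baseline.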

The nature of test [11]: BSK_3C_SRB: Viability Assessment in the BioMAP Diversity Plus: 3C Assay (AID 2283023).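 Further: fitted both ways against DMSO so a hit may be signal rise or drop.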 The note with it: primary human endothelial cells (HUVEC). The gist of the method:
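Absorbance at 560 nm of sulforhodamine B-stained (0.1%) total protein served as a cytotoxicity readout in human umbilical vein endothelial cells, 24 h after chemical treatment. Signal was fitted bidirectionally relative to DMSO.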

Read-out in test [12]: Matrix Metallopeptidase 1 (MMP1), MMP1 (gene 4312)
Nature of the test: BSK_BE3C_MMP1: BioMAP Diversity Plus: BE3C Assay for Matrix Metallopeptidase 1 (MMP1) Biomarker Activity (AID 2283024). To be noted: primary human bronchial epithelial cells; actives raise or lower the signal. The gist of the method: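 ELISA read-out of MMP1 in human lung bronchial epithelial primary cultures, 24 h post-dose; bidirectional curve fit vs DMSO baseline, gain or loss of signal scored.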

Test [13] in a line: BSK_3C_Vis: BioMAP Diversity Plus: 3C Assay for Morphology Visualization (AID 2283025).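 Further: fitted both ways so gain or loss versus DMSO counts.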 To be noted: primary human endothelial cells (HUVEC). The gist of the method: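 HUVEC, 3C system; light microscopy of morphology at 24 h post-dose. Bidirectional fit vs DMSO baseline. Secondary readout, background-control function.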
Read-out in test [14]: Pselectin, SELP (gene 6403)
The test can be described thus: BSK_4H_Pselectin: BioMAP Diversity Plus: 4H Assay for Pselectin Biomarker Activity (AID 2283026). To be noted: primary human endothelial cells (HUVEC); actives raise or lower the signal. Summed up:
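HUVEC, 24 h chemical exposure; P-selectin read by ELISA. Bidirectional curve fit vs DMSO baseline; gain or loss of signal scored.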

Test [15] in a line: BSK_4H_SRB: Viability Assessment in the BioMAP Diversity Plus: 4H Assay (AID 2283027).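 Further: cells exposed to compound for 24 h before staining.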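 On AC50: curves fitted both ways versus DMSO so AC50 may be loss or gain.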 The note with it: primary human endothelial cells (HUVEC). The gist of the method: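 HUVEC, 24 h post-dose; 10% TCA fix, 0.1% SRB stain, A560 nm. Total protein = overt cytotoxicity, parallel to biomarker read. Bidirectional fit vs DMSO baseline.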
Test [16] is described as follows: BSK_BE3C_SRB: Viability Assessment in the BioMAP Diversity Plus: BE3C Assay (AID 2283028).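 On AC50: fitted both ways so AC50 may mark signal gain or loss versus DMSO.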 The note with it: primary human bronchial epithelial cells. The gist of the method: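 Cells (human bronchial epithelial, primary) are treated with chemicals, and after 24 h the parallel cultures are fixed in 10% TCA. These are then stained with 0.1% SRB and read at 560 nm. Gain or loss of signal is fitted relative to DMSO.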

Read-out in test [17]: Thrombomodulin, THBD (gene 7056)
Nature of the test: BSK_3C_Thrombomodulin: BioMAP Diversity Plus: 3C Assay for Thrombomodulin Biomarker Activity (AID 2283029). To be noted: primary human endothelial cells (HUVEC); actives raise or lower the signal. Summed up: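 HUVEC, 3C conditions; compound 24 h; thrombomodulin by ELISA; bidirectional curve fit vs DMSO baseline; parallel SRB total-protein staining for cytotoxicity.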

Read-out in test [18]: Urokinase-type plasminogen activator receptor (uPAR), PLAUR (gene 5329)
Nature of the test: BSK_4H_uPAR: BioMAP Diversity Plus: 4H Assay for Urokinase-type plasminogen activator receptor (uPAR) Biomarker Activity (AID 2283030). To be noted: primary human endothelial cells (HUVEC); actives raise or lower the signal. The gist of the method:
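Cell-surface uPAR ELISA signal, measured 24 h after dosing human umbilical vein endothelial cells, was analyzed with bidirectional fitting relative to DMSO. Parallel SRB staining of total protein tracked overt cytotoxicity.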

Read-out in test [19]: Vascular endothelial growth factor receptor 2 (Homo sapiens) (UniProt P35968)
Nature of the test: BSK_4H_VEGFRII: BioMAP Diversity Plus: 4H Assay for Vascular endothelial growth factor receptor 2 (VEGFR2) Biomarker Activity (AID 2283031). To be noted: primary human endothelial cells (HUVEC); actives raise or lower the signal. The gist of the method:
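ELISA read-out of VEGFRII in primary human umbilical vein endothelium, taken 24 h after chemical treatment. Responses are expressed relative to DMSO, with bidirectional fitting.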

Test [20] concerns the target human Vitamin D Receptor (VDR), VDR (gene 7421) (UniProt P11473). Nature of the test: ATG_VDR_TRANS: Attagene TRANS-FACTORIAL HepG2 Assay for human Vitamin D Receptor (VDR) (AID 2283022; active means hit-call score of the fitted dose curve at least 0.9, where 1 is the maximum). Summed up:
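Steps: transfect HepG2 with GAL4-UAS-driven reporter constructs; dose compounds 24 h; isolate RNA, reverse-transcribe, PCR-amplify with 6-FAM-labelled primer extension and HpaI digestion; quantify fragments by capillary electrophoresis relative to DMSO.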

Values joined by “and” are separate entries in the source; they are usually repeats but may differ in a detail not shown here. Equal entries are not always repeated. Results filed as inconclusive are left out. A structure can be active in one record and inactive in another. Active and inactive are the calls of the source. How the source made its calls, unless noted: active means hit-call score of the fitted dose curve at least 0.9, where 1 is the maximum; inactive means score below 0.9.

Sequence of human Vitamin D Receptor (VDR), VDR (gene 7421) (P11473 whole entry, looked up, the tested form may be a part): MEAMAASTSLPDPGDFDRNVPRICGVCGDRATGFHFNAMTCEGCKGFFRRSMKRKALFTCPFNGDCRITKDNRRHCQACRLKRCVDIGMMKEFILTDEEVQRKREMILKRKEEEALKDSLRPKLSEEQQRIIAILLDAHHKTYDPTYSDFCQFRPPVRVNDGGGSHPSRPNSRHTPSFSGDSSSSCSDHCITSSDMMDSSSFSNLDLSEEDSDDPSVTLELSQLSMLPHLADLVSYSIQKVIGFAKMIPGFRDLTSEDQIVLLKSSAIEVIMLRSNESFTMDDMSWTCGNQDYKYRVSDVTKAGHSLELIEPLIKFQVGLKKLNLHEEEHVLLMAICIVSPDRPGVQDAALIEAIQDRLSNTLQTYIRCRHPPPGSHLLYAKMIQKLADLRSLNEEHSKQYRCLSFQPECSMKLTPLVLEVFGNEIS
Sequence of human Thyroid Receptor alpha (THRa1), THRA (gene 7067) (P10827 whole entry, looked up, the tested form may be a part): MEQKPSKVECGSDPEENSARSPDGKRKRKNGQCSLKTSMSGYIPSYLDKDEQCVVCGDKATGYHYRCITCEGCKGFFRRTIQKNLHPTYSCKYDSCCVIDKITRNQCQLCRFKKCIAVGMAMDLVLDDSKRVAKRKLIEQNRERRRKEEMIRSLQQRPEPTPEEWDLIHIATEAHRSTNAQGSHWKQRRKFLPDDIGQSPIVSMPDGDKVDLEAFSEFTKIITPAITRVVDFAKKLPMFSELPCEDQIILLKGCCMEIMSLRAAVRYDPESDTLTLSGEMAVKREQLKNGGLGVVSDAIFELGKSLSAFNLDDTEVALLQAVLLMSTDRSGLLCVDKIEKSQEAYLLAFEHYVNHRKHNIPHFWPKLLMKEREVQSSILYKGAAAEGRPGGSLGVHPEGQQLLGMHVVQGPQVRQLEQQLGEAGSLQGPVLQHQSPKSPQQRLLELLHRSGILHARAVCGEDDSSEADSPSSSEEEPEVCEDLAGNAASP
Sequence of E-selectin (Homo sapiens) (P16581 whole entry, looked up): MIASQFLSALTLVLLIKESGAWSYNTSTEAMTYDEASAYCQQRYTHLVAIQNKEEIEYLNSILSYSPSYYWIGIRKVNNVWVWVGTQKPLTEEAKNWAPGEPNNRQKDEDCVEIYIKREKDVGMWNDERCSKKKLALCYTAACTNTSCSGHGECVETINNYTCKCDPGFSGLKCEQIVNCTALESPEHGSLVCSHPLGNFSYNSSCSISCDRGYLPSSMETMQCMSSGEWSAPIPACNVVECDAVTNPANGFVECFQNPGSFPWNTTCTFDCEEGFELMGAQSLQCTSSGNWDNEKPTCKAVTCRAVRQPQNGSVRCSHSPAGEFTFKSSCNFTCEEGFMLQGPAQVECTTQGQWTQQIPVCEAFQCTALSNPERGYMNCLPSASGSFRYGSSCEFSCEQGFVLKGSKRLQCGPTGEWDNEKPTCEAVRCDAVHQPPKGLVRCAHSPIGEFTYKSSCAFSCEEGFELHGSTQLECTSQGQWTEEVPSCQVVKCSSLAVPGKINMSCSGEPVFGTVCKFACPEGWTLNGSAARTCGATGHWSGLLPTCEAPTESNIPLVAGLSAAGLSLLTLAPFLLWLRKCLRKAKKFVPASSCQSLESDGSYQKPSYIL

In the case of `[As]#[In]`, the outcome in test [1], in test [2], in [3], in [4], in [5] and in test [6] was inactive. For the same molecule, the result in test [7], in test [8], in test [9], in test [10], in test [11] and in test [12] was inactive. In addition, the outcome in test [13], in [14], in test [15], in [16], in [17] and in test [18] was inactive. In [19], the outcome was inactive.
As for `CCNS(=O)(=O)C(F)(F)C(F)(F)C(F)(F)C(F)(F)C(F)(F)C(F)(F)C(F)(F)C(F)(F)F`, the result in test [1], in [2], in [3], in test [4], in test [5] and in test [6] was inactive. Also, the result in [7], in test [8], in test [9], in [10], in test [20] and in test [11] was inactive. Also, the outcome in test [12], in test [13], in [15], in test [16], in [17] and in test [18] was inactive. Further, the result in [19] was inactive. Also, the AC50 in test [5] is 44.5 µM (active) and 21.9 µM (active); in test [6] it was 51.4 µM (active); in test [7], 30 µM (active); in [8] it was 14.6 µM (active) and 6.07 µM (active); in test [9], 26 µM (active); in [11], 43.4 µM (active) and 44.3 µM (active). Besides, the AC50 in test [12] was 4.99 µM (active) and 11.3 µM (active); in test [15], 45.1 µM (active) and 47.3 µM (active); in [16], 49.7 µM (active) and 50.3 µM (active).
As for `O=[N+]([O-])c1ccc(Oc2ccc(Cl)cc2Cl)cc1`, the call in [1], in test [2], in test [3], in test [5], in [10] and in test [20] was inactive. Also, the outcome in test [12], in test [15], in [16], in test [17], in [18] and in test [19] was inactive. The half-maximal activity concentration (AC50) in [4] was 20 µM (active); in [6], 27.8 µM (active); in test [7], 10.3 µM (active); in [8] it was 30.5 µM (active); in test [9] it was 20 µM (active); in test [11] it was 31.2 µM (active). Besides, the AC50 in [13] is 39 µM (active).
Take `CCCCCCCCCCCCCN1CC(C)OC(C)C1` (stereo not drawn): the values for the half-maximal activity concentration (AC50) in test [1] and in test [2] were 26.4 µM (active) and 26.6 µM (active), respectively. For the same molecule, the outcome in test [3], in test [4], in test [5], in [6], in test [7] and in test [8] was inactive. Moreover, the outcome in [9], in test [10], in [11], in test [12], in test [13] and in [14] was inactive. Further, the outcome in test [15], in [16], in [17], in [18] and in [19] was inactive.
As to `O=Cc1ccco1`, the molecule was classed as inactive in test [1], in test [2], in test [4], in [5], in test [6] and in [7]. Further, the outcome in [8], in test [9], in [10], in test [20], in test [11] and in test [12] was inactive. Further, the result in test [13], in test [14], in test [15], in test [16], in test [17] and in test [18] was inactive. Further, in test [19], the result was inactive.
For `C[C@]12C=CC3=C4CCC(=O)C=C4CC[C@H]3[C@@H]1CC[C@@H]2O`, the molecule was classed as inactive in [1], in test [2], in test [3], in test [5], in test [6] and in test [7]. Moreover, the result in [9], in test [10], in test [14], in test [15], in test [16] and in [17] was inactive. Further, the result in test [19] was inactive. Also, the AC50 was 9.4 µM (active) in test [4]; 20 µM (active) in test [8]; 7.77 µM (active) in [11]; 10.2 µM (active) in test [12]; 7.2 µM (active) in test [13]; 16 µM (active) in test [18].
